PubChem BioAssay (EPA / NIEHS)
Activity calls are given as the source filed them. How the source made its calls: active means hit-call score of the fitted dose curve at least 0.9, where 1 is the maximum; inactive means score below 0.9.

Assay: ATG_NF_kB_CIS: Attagene CIS-FACTORIAL HepG2 Assay for human Nuclear Factor Kappa B (NF-kB) (AID 2282991)
Details: HepG2 Attagene cis-factorial NF-kB reporter mRNA; actives raise or lower the signal
Protocol: ATG_CIS is a cell-based, multiplexed-readout assay that uses HepG2, a human liver cell line, with measurements taken at 24 hours after chemical dosing in a 24-well plate.ATG_NF_kB_CIS is one of 52 assay component(s) measured or calculated from the ATG_CIS assay. It is designed to make measurements of mRNA induction, a form of inducible reporter, as detected with fluorescence intensity signals by Reverse transcription polymerase chain reaction (RT-PCR) and Capillary electrophoresis technology.Data from the assay component ATG_NF_kB_CIS was analyzed into 1 assay endpoint. This assay endpoint, ATG_NF_kB_CIS, was analyzed with bidirectional fitting relative to DMSO as the negative control and baseline of activity. Using a type of inducible reporter, measures of mRNA for gain or loss-of-signal activity can be used to understand the reporter gene at the transcription factor-level as they relate to the gene NFKB1. Furthermore, this assay endpoint can be referred to as a primary readout, because this assay has produced multiple assay endpoints where this one serves a reporter gene function. To generalize the intended target to other relatable targets, this assay endpoint is annotated to the dna binding intended target family, where the subfamily is NF-kappa B.
Human liver HepG2 cells are transiently transfected with multiple reporter transcription units (MRTUs) in 6-well plates using FuGene 6 reagent (Roche; 3 ml FuGene/1 mg DNA). The MRTU constructs are regulated by a cis-regulating element (promoter). […] A major difference between the CIS and TRANS system is that in CIS activities of endogenous TFs are measured, whereas the TRANS assay evaluates changes in activities of exogenous, chimeric NR-Gal4 proteins. […] At the end of 24 hour incubation, total RNA was isolated using TriZol reagent (Invitrogen). The isolated RNA is then reverse-transcribed using oligo(dT) primer and Mo-MLV reverse transcriptase (Invitrogen) with DNAse I (Ambion) treatment for 30 min. The one-tenth of the produced cDNA was amplified by PCR using Taq DNA polymerase (Invitrogen) and two reporter sequence-specific primers. The PCR products were fluorescently labeled by primer extension with 6-arboxyfluorescein (6-FAM) 5'-labeled reporter sequence-specific primer (2 min at 95 C, 20 s at 68 C and 10 min at 72 C) and these products were digested with 5U of HpaI (New England Biolabs) for 2h at 37 C. The fragments were purified using Qiaquick PCR columns (Qiagen), analyzed on an ABI 3130xL genetic analyzer (Applied Biosystems) with peak positions identified by using a set of X-rhodamine (ROX)-labeled MapMarker1000 molecular weight standards (BioVentures). The raw capillary electrophoresis data was processed using Attagraph software (Attagene).

Compound	outcome	AC50
c1cc[c]([Sb]([c]2ccccc2)[c]2ccccc2)cc1	inactive	–
CCCCCCCCBr	inactive	–
COC(F)(C(F)(F)C(F)(F)F)C(F)(C(F)(F)F)C(F)(F)F (stereo not given)	inactive	–
Clc1cccc(Cl)c1	inactive	–
Brc1ccc(Oc2c(Br)cc(Br)cc2Br)c(Br)c1	inactive	–
CC[N+](CC)(CC)CC	inactive	–
C=CCCl	inactive	–
CCOP(=S)(OCC)Oc1ccc(Cl)cc1Cl	inactive	–
O=C(NC(=O)c1c(F)cccc1F)Nc1cc(Cl)c(Oc2ncc(C(F)(F)F)cc2Cl)c(Cl)c1	inactive	–
O=S(=O)(Oc1ccc(Cl)cc1)c1ccc(Cl)cc1	inactive	–
O=C=Nc1ccc(Cl)cc1	inactive	–
COC(=O)Nc1cccc(OC(=O)Nc2cccc(C)c2)c1	inactive	–
Oc1cc(Cl)c(Cl)cc1Cl	inactive	–
OCCN(CCO)CCO	inactive	–
Cc1cc(Cl)ccc1OCCCC(=O)O	inactive	–
C[C@H]1C(=O)O[C@@H]2CCN3CC=C(COC(=O)[C@](C)(O)[C@]1(C)O)[C@H]23	inactive	–
O=CCCl	–	32.7 µM (active)
c1ccc2c(c1)Oc1ccccc1O2	inactive	–
FC(F)OCC(F)(F)C(F)(F)F	inactive	–
C=CC(F)(C(F)(F)F)C(F)(F)C(F)(F)F (stereo not given)	inactive	–

Compound	outcome	AC50
O=C1c2ccccc2C(=O)C1C(=O)C(c1ccccc1)c1ccc(Cl)cc1 (stereo not given)	–	26.3 µM (active)
NC(=O)CCl	inactive	–
CCC[CH2][Sn]([CH2]CCC)([CH2]CCC)[CH2]CCC	–	11.1 µM (active)
Cc1cc(Cl)ccc1O	inactive	–
CC(=O)C(F)(F)C(F)(F)F	inactive	–
C[CH2][Hg][S]c1ccccc1C(=O)O	inactive	–
CC(c1ccccc1)(c1ccc(O)cc1)c1ccc(O)cc1	–	14.6 µM (active)
Nc1ccc(Br)cc1	inactive	–
CCCSP(=S)(OCC)Oc1ccc(Cl)cc1Cl (stereo not given)	inactive	–
O=C(O)COc1ccc(Cl)cc1	inactive	–
C=CC(=O)[O][Sn]([CH2]CCC)([CH2]CCC)[CH2]CCC	inactive	–
c1csc(-c2ccc(-c3cccs3)s2)c1	inactive	–
O=[N+]([O-])c1cccc2ccccc12	inactive	–
CCOc1ccc(N)cc1	inactive	–
OC(Cc1ccccc1Cl)(Cn1[nH]cnc1=S)C1(Cl)CC1 (stereo not given)	inactive	–
CC(C)O.CC(C)O.OCCN(CCO)CCO.OCCN(CCO)CCO.[Ti]	inactive	–
OCC(c1ccc(Cl)cc1)c1ccc(Cl)cc1	inactive	–
O=C(NC(=O)c1c(F)cccc1F)Nc1ccc(Cl)cc1	inactive	–
N#CCCC(Br)(C#N)CBr (stereo not given)	–	33.4 µM (active)
CCN(CC)C(=O)C(Cl)=C(C)OP(=O)(OC)OC	inactive	–
